{
  "source": "PubChem BioAssay (EPA / NIEHS)",
  "key": {"[1]": {"target": "rat Opioid Receptor, Non-selective Binding, Oprm1 (gene 25601) (UniProt P33535)", "sequence (P33535 whole entry, looked up)": "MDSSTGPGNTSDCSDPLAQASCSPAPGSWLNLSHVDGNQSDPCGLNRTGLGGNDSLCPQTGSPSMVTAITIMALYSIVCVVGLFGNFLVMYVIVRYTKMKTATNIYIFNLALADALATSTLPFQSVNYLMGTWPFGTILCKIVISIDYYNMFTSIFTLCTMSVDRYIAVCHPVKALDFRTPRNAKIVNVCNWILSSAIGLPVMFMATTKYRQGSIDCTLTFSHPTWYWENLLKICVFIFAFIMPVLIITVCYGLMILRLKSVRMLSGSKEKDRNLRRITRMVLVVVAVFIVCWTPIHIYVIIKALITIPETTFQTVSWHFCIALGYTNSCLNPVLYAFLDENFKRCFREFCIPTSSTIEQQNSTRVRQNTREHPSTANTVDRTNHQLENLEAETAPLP", "assay": "NVS_GPCR_rOpiate_NonSelective: NovaScreen (NVS) G Protein-Coupled Receptor Assay for rat Opioid Receptor, Non-selective Binding (AID 2283318)", "method_in_brief": "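Filter-based radioligand displacement using rat forebrain membrane preparations, measured 1.5 h post-dosing. Single-concentration duplicate screen at 25 uM, follow-up in concentration series; activity taken as signal loss relative to DMSO.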"}, "[2]": {"target": "rat Glutamate, AMPA Site (AMPA), Gria1 (gene 50592) (UniProt P19490)", "sequence (P19490 whole entry, looked up)": "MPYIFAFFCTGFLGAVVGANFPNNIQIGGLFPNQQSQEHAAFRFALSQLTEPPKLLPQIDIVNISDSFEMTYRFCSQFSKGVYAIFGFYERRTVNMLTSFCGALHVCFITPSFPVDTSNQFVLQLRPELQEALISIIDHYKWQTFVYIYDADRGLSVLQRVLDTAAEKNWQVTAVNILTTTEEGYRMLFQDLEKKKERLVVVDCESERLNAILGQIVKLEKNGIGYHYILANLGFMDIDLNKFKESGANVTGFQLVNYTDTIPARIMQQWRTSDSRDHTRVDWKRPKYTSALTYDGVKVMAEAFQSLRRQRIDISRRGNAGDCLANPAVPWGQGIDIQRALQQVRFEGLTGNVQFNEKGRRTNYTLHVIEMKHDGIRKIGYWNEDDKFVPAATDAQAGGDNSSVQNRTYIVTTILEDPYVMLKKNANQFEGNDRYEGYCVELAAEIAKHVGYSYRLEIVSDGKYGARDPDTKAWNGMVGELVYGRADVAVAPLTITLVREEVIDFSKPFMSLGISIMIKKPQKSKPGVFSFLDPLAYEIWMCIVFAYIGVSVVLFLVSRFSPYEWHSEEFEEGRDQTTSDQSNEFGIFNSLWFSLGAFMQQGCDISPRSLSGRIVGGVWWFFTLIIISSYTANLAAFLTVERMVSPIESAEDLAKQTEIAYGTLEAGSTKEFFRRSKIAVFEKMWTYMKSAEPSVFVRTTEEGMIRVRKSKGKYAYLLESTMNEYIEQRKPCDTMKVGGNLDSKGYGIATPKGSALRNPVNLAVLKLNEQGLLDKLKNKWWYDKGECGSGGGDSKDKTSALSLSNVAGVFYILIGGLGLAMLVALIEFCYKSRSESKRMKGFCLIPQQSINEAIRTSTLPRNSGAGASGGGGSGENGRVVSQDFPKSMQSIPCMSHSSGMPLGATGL", "assay": "NVS_LGIC_rAMPA: NovaScreen (NVS) Ligand-Gated Ion Channel Assay for rat Glutamate, AMPA Site (AMPA) (AID 2283324)", "method_in_brief": "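Screening at 25 uM in duplicate preceded concentration series reaching 50 uM for qualifying compounds. Radioligand displacement on rat forebrain membranes, 1 h, filter-based scintillation readout; reduced binding relative to DMSO.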"}, "[3]": {"target": "rat Neurokinin-1 Receptor (NK1), Tacr1 (gene 24807) (UniProt P14600)", "sequence (P14600 whole entry, looked up)": "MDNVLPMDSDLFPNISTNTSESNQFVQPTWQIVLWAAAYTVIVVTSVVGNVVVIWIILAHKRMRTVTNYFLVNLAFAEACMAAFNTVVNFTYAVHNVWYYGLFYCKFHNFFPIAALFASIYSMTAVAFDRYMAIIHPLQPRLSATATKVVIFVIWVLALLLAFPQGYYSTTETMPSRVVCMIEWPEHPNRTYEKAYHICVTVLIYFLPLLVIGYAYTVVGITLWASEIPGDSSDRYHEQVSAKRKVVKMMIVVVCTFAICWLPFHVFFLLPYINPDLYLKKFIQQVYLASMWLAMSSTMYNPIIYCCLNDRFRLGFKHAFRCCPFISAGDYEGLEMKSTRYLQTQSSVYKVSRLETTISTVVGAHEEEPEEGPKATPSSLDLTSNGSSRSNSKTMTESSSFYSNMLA", "assay": "NVS_GPCR_rNK1: NovaScreen (NVS) G Protein-Coupled Receptor Assay for rat Neurokinin-1 Receptor (NK1) (AID 2283309)", "method_in_brief": "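Competitive radioligand binding to NK1 in rat submaxillary membranes, 1 h incubation, filtration and scintillation read-out. Compounds first screened at 25 uM in duplicate, then concentration-response for actives; signal loss relative to DMSO.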"}, "[4]": {"target": "Metabotropic glutamate receptor 1 (Rattus norvegicus) (UniProt P23385)", "sequence (P23385 whole entry, looked up)": "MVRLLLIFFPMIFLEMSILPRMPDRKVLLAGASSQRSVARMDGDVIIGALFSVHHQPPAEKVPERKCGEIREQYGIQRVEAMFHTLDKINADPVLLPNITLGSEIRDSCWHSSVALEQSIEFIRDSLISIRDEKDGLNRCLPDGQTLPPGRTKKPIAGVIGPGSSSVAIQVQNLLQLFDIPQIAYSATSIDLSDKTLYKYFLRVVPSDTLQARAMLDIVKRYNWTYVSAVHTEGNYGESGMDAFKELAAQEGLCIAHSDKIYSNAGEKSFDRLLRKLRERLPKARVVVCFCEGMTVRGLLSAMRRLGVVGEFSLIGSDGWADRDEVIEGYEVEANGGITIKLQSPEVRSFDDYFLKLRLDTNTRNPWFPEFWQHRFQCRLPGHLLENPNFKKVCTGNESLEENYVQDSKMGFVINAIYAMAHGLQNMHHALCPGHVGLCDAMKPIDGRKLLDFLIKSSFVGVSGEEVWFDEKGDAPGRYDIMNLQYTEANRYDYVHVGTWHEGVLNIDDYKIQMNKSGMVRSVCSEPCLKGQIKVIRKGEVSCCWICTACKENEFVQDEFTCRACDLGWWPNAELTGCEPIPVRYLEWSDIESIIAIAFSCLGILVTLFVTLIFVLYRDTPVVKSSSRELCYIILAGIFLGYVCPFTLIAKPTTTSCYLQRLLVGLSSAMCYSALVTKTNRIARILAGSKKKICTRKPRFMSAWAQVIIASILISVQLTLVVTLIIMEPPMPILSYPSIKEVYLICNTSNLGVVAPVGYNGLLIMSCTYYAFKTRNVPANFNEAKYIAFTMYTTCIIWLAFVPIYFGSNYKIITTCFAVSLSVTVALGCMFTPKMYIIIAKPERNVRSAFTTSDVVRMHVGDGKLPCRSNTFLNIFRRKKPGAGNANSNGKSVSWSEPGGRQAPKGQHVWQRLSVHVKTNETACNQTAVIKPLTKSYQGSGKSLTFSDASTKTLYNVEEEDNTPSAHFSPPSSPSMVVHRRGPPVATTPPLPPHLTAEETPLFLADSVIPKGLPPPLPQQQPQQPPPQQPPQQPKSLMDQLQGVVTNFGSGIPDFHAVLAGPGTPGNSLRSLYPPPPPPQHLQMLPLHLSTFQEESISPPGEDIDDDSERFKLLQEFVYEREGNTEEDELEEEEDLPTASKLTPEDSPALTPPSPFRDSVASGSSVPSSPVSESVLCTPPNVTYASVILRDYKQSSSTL", "assay": "NVS_GPCR_rmMGluR1: NovaScreen (NVS) G Protein-Coupled Receptor Assay for rat Glutamate Metabotropic Receptor 1 (MGluR1) (AID 2283305)", "method_in_brief": "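Binding to native receptor from rat cerebellum extract, measured as displacement of a radioligand (scintillation counting, filter separation) after 1 hour. Compounds tested at 25 uM in duplicate, then titrated to a 50 uM maximum.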"}, "[5]": {"target": "rat Vasopressin 1 Receptor (V1), Avpr1a (gene 25107) (UniProt P30560)", "assay": "NVS_GPCR_rV1: NovaScreen (NVS) G Protein-Coupled Receptor Assay for rat Vasopressin 1 Receptor (V1) (AID 2283316)", "method_in_brief": "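Concentration-response up to 50 uM for chemicals passing a threshold such as 30% inhibition in an initial duplicate 25 uM screen. Displacement of radioligand from rat liver membranes measured after 1.5 h by filtration and scintillation.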"}, "[6]": {"target": "Sodium channel protein type 1 subunit alpha (Rattus norvegicus) (UniProt P04774)", "assay": "NVS_IC_rNaCh_site2: NovaScreen (NVS) Ion Channel Assay for rat Sodium Channel, Site 2 (NaCh) (AID 2283322);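 further: hit means loss of radioligand binding signal relative to DMSO so AC50 marks displacement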", "method_in_brief": "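Initial duplicate single-point testing at 25 uM, followed by concentration-response runs for actives. Binding of radioligand to rat forebrain membranes quantified after 1 h via filter-based radiodetection.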"}, "[7]": {"target": "rat Thyrotropin Releasing Hormone Receptor (TRH), Trhr (gene 25570) (UniProt Q01717)", "assay": "NVS_GPCR_rTRH: NovaScreen (NVS) G Protein-Coupled Receptor Assay for rat Thyrotropin Releasing Hormone Receptor (TRH) (AID 2283329);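 further: hit means lower bound tracer signal versus DMSO baseline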", "method_in_brief": "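Cell-free radioligand binding on rat forebrain membranes; bound tracer measured by filter-based scintillation counting 4 hours after dosing. Loss of signal versus DMSO baseline indicates displacement; primary screen at 25 uM in duplicate, actives then run in concentration series.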"}, "[8]": {"target": "rat Somatostatin Receptor (SST), Sstr1 (gene 25033) (UniProt P28646)", "sequence (P28646 whole entry, looked up)": "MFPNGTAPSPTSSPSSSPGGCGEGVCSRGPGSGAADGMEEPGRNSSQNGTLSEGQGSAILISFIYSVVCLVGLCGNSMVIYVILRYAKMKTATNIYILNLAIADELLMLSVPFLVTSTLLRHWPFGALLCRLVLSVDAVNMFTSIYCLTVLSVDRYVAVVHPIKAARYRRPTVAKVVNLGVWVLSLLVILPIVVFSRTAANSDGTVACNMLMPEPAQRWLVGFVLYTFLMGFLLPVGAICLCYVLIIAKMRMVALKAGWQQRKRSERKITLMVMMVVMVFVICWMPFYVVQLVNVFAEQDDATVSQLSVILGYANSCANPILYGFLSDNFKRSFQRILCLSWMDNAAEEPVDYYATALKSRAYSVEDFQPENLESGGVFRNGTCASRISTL", "assay": "NVS_GPCR_rSST: NovaScreen (NVS) G Protein-Coupled Receptor Assay for rat Somatostatin Receptor (SST) (AID 2283314)", "method_in_brief": "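Single-concentration duplicate screen (25 uM), then concentration-response up to 50 uM for chemicals passing a threshold such as 30% inhibition. Membranes came from rat forebrain. Binding was measured 1 h post-dose by filter radiodetection and scintillation, relative to DMSO.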"}, "[9]": {"assay": "NVS_IC_rCaDHPRCh_L: NovaScreen (NVS) Ion Channel Assay for rat Calcium Channel, Type L, Dihydropyridine Site (CaDHPRCh_L) (AID 2283320)", "method_in_brief": "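Rat cortex membrane preparation; dihydropyridine-site radioligand displacement read 1 h post-dose by filtration and scintillation. Primary single-point screen 25 uM in duplicate, then concentration series to 50 uM maximum; DMSO as negative control.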"}, "Adra2b (gene 24174)": {"target": "Adra2b (gene 24174) (UniProt P19328)", "sequence (P19328 whole entry, looked up)": "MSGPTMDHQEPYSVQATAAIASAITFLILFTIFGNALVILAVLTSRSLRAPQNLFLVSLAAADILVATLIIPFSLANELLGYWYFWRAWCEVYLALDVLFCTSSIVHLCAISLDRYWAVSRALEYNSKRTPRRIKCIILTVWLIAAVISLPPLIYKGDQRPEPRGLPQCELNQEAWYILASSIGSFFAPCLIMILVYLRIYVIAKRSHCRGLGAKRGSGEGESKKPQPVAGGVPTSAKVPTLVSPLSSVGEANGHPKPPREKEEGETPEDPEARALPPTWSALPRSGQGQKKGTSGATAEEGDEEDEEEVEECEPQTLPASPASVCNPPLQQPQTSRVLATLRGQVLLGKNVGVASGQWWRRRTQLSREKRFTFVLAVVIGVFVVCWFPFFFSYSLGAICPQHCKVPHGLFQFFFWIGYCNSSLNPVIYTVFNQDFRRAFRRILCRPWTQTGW", "assay": "NVS_GPCR_rmAdra2B: NovaScreen (NVS) G Protein-Coupled Receptor Assay for hybird cells Adrenergic, Alpha 2B Receptor (Adra2B) (AID 2283306)", "method_in_brief": "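Compounds screened first at 25 uM in duplicate, with actives followed up in concentration-response; specific radioligand displacement from hybrid neuroglioma/blastoma cell membrane preparations measured by filter scintillation counting after 1 h, normalized to DMSO.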"}, "[10]": {"target": "rat Opioid Receptor, Non-selective Sodium (Na+) Binding, Oprm1 (gene 25601) (UniProt P33535)", "sequence (P33535 whole entry, looked up)": "as the sequence (P33535 whole entry, looked up) above", "assay": "NVS_GPCR_rOpiate_NonSelectiveNa: NovaScreen (NVS) G Protein-Coupled Receptor Assay for rat Opioid Receptor, Non-selective Sodium (Na+) Binding (AID 2283311)", "method_in_brief": "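Filtration radioligand binding on rat forebrain membrane preparations, read 1.5 h after dosing. Single-concentration 25 µM primary screen in duplicate, followed by singleton concentration series to 50 µM max for actives; DMSO baseline.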"}, "[11]": {"target": "rat Neonicotinoid receptor (NNR), Chrna7 (gene 25302) (UniProt Q05941)", "assay": "NVS_LGIC_rNNR_BungSens: NovaScreen (NVS) Ligand-Gated Ion Channel Assay for rat Neonicotinoid receptor (NNR) (AID 2283315)", "method_in_brief": "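Rat cortical membrane preparation incubated 2.5 h with tritiated or iodinated radioligand and test chemical. Bound radioactivity was filtered and counted by scintillation, and displacement was analysed against DMSO.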"}, "[12]": {"target": "rat Gamma-Aminobutyric Acid Type B Receptor (GABBR), Gabbr1 (gene 81657) (UniProt Q9Z0U4)", "sequence (Q9Z0U4 whole entry, looked up)": "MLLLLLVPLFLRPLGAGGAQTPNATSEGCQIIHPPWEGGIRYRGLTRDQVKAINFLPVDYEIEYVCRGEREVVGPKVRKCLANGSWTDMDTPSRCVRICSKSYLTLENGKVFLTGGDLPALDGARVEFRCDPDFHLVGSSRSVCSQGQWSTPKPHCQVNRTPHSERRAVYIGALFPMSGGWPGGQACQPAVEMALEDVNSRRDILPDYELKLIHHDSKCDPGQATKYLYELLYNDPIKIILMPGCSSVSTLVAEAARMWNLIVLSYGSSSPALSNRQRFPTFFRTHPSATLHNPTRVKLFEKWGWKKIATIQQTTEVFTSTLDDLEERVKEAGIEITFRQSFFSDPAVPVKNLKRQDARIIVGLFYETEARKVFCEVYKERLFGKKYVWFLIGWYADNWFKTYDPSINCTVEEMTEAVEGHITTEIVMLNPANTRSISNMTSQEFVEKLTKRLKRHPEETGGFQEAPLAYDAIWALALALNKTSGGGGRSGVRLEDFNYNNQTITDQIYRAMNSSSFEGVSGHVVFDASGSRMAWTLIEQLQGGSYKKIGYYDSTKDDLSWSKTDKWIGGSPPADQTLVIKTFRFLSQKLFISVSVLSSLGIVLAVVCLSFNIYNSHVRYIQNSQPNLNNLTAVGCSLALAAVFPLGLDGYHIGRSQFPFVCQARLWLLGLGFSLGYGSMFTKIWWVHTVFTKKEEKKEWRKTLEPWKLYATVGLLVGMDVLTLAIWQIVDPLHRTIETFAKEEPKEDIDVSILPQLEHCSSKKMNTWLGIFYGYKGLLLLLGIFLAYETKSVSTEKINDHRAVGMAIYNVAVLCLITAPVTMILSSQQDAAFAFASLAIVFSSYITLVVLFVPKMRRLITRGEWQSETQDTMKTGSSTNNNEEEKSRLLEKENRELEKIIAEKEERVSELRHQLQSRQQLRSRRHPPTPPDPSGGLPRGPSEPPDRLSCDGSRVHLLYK", "assay": "NVS_GPCR_rGABBR: NovaScreen (NVS) G Protein-Coupled Receptor Assay for rat Gamma-Aminobutyric Acid Type B Receptor (GABBR) (AID 2283301)", "method_in_brief": "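Rat cortical membrane preparation, competitive radioligand binding for 1 h with filtration and scintillation readout. Actives from duplicate single-point 25 uM screening proceeded to concentration series with 50 uM top concentration.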"}, "[13]": {"target": "rat Neurokinin-3 Receptor (NK3), Tacr3 (gene 24808) (UniProt P16177)", "assay": "NVS_GPCR_rNK3: NovaScreen (NVS) G Protein-Coupled Receptor Assay for rat Neurokinin-3 Receptor (NK3) (AID 2283310)", "method_in_brief": "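Filter-based radioligand displacement on rat cortex membrane preparations, read by scintillation 2 h post-dose. Chemicals first tested in duplicate at 25 uM; actives followed up in concentration series with a 50 uM maximum.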"}},
  "note": "Results filed as inconclusive are left out. The source made the active and inactive calls. How the source made its calls: active means hit-call score of the fitted dose curve at least 0.9, where 1 is the maximum; inconclusive means response in the unintended direction; inactive means score below 0.9.",
  "data": [
    {"smiles": "Cc1cc(NC(=O)C(=O)O)cc(C)c1Oc1ccc(O)c2c1CCC2", "values": [
      {"measurement": "outcome", "setting": "[1]", "value": "inactive"},
      {"measurement": "outcome", "setting": "[2]", "value": "inactive"}
    ]},
    {"smiles": "COc1cc(S(=O)(=O)O)c(C)cc1N=Nc1c(O)ccc2cc(S(=O)(=O)O)ccc12", "values": [
      {"measurement": "AC50", "setting": "[3]", "value": "25 µM (active)"}
    ]},
    {"smiles": "Nc1ccccc1N", "values": [
      {"measurement": "outcome", "setting": "[3]", "value": "inactive"}
    ]},
    {"smiles": "CC1(C)CC(N=C=O)CC(C)(CN=C=O)C1", "note": "(centres undefined)", "values": [
      {"measurement": "outcome", "setting": "[4]", "value": "inactive"}
    ]},
    {"smiles": "COc1ccc(S(=O)(=O)N2C(=O)[C@@](c3ccccc3OC)(N3C[C@H](O)C[C@H]3C(=O)N(C)C)c3cc(Cl)ccc32)c(OC)c1", "values": [
      {"measurement": "outcome", "setting": "[4]", "value": "inactive"},
      {"measurement": "AC50", "setting": "[3]", "value": "11.3 µM (active)"},
      {"measurement": "outcome", "setting": "[5]", "value": "inactive"},
      {"measurement": "AC50", "setting": "[6]", "value": "39.6 µM (active)"},
      {"measurement": "AC50", "setting": "[7]", "value": "10.4 µM (active)"}
    ]},
    {"smiles": "CC(C)c1ccc(C(=O)N=C(N)N)cc1S(C)(=O)=O", "values": [
      {"measurement": "AC50", "setting": "[1]", "value": "5.07 µM (active)"},
      {"measurement": "AC50", "setting": "[6]", "value": "34 µM (active)"}
    ]},
    {"smiles": "CCOc1ccc2c(c1)C(C)=CC(C)(C)N2", "values": [
      {"measurement": "outcome", "setting": "[2]", "value": "inactive"}
    ]},
    {"smiles": "Cc1cc(=O)[nH]c(=S)[nH]1", "values": [
      {"measurement": "AC50", "setting": "[8]", "value": "13.2 µM (active)"},
      {"measurement": "outcome", "setting": "[9]", "value": "inactive"}
    ]},
    {"smiles": "Cc1nc(C)nc(N2C[C@@H](C)N(c3ccnc([C@@H](C)O)n3)[C@@H](C)C2)n1", "values": [
      {"measurement": "outcome", "setting": "Adra2b (gene 24174)", "value": "inactive"}
    ]},
    {"smiles": "NC(=O)Cn1c(=O)cc(CCN2CCN(c3nccc4sccc34)CC2)c2ccc(F)cc21", "values": [
      {"measurement": "AC50", "setting": "Adra2b (gene 24174)", "value": "131 nM (active)"},
      {"measurement": "AC50", "setting": "[10]", "value": "1.38 µM (active)"},
      {"measurement": "AC50", "setting": "[1]", "value": "1.45 µM (active)"},
      {"measurement": "outcome", "setting": "[6]", "value": "inactive"}
    ]},
    {"smiles": "O=C(N[C@@H](Cc1ccccc1)[C@@H](O)C(=O)N1C[C@@H](O)[C@@H](O)C1)c1cc2cc(Cl)ccc2[nH]1", "values": [
      {"measurement": "AC50", "setting": "[10]", "value": "19.4 µM (active)"},
      {"measurement": "AC50", "setting": "[1]", "value": "25 µM (active)"},
      {"measurement": "outcome", "setting": "[6]", "value": "inactive"}
    ]},
    {"smiles": "Cc1nc(-c2ccc3c(c2)CCN(CCC2CCC(NC(=O)/C=C/c4ccc(F)cc4)CC2)CC3)no1", "note": "(centres undefined)", "values": [
      {"measurement": "outcome", "setting": "[11]", "value": "inactive"},
      {"measurement": "AC50", "setting": "[6]", "value": "0.265 µM (active)"}
    ]},
    {"smiles": "Cc1oc(-c2ccccc2)nc1CCOc1cccc2c1ccn2CCC(=O)O", "values": [
      {"measurement": "AC50", "setting": "[12]", "value": "15.9 µM (active)"}
    ]},
    {"smiles": "CCCCCCCC=O", "values": [
      {"measurement": "outcome", "setting": "[2]", "value": "inactive"}
    ]},
    {"smiles": "CNC(=O)[C@H]1O[C@@H](n2cnc3c(NCc4cc(Cl)ccc4OCc4cc(C)no4)ncnc32)[C@H](O)[C@@H]1N", "values": [
      {"measurement": "outcome", "setting": "Adra2b (gene 24174)", "value": "inactive"},
      {"measurement": "AC50", "setting": "[8]", "value": "37.9 µM (active)"}
    ]},
    {"smiles": "FC(F)(F)C(F)(F)C(F)(F)C(F)(F)C(F)(F)C(F)(F)CCI", "values": [
      {"measurement": "outcome", "setting": "[9]", "value": "inactive"}
    ]},
    {"smiles": "CCc1c(C(=O)NN2CCCCC2)nn(-c2ccc(Cl)cc2Cl)c1-c1ccc(Br)cc1", "values": [
      {"measurement": "outcome", "setting": "[13]", "value": "inactive"},
      {"measurement": "outcome", "setting": "[9]", "value": "inactive"},
      {"measurement": "AC50", "setting": "[6]", "value": "11.5 µM (active)"}
    ]},
    {"smiles": "CCOC(=O)CCC(=O)OCC", "values": [
      {"measurement": "outcome", "setting": "[6]", "value": "inactive"}
    ]}
  ]
}
